An excerpt weighted towards active compounds, which were near 5.9% of everything screened.
GAA850 FXN act: activators of GAA850 frataxin (FXN) promoter | HEK293 lucGAA850 FXN promoter luciferase reporter, 24 h; percent of 10 µM SAHA response | activation, % at 6 µM | hit rate 0.56% among 360,000;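 active means activation above the average of all compounds screened plus 3 SD, cutoff fixed separately per campaign, cut at about 7.5% in these data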;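 further: 0% = DMSO wells and 100% = 10 µM SAHA wells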
AHR act: activators of human aryl hydrocarbon receptor | P35869 | AHR-responsive luciferase reporter cells, luminescence | hit rate 2.5% among 320,000 | activation, % at 5 µM; in the data active means activation above about 47%;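 further: 0% = vehicle wells and 100% = reference agonist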
Target sequence (P35869 whole entry, looked up): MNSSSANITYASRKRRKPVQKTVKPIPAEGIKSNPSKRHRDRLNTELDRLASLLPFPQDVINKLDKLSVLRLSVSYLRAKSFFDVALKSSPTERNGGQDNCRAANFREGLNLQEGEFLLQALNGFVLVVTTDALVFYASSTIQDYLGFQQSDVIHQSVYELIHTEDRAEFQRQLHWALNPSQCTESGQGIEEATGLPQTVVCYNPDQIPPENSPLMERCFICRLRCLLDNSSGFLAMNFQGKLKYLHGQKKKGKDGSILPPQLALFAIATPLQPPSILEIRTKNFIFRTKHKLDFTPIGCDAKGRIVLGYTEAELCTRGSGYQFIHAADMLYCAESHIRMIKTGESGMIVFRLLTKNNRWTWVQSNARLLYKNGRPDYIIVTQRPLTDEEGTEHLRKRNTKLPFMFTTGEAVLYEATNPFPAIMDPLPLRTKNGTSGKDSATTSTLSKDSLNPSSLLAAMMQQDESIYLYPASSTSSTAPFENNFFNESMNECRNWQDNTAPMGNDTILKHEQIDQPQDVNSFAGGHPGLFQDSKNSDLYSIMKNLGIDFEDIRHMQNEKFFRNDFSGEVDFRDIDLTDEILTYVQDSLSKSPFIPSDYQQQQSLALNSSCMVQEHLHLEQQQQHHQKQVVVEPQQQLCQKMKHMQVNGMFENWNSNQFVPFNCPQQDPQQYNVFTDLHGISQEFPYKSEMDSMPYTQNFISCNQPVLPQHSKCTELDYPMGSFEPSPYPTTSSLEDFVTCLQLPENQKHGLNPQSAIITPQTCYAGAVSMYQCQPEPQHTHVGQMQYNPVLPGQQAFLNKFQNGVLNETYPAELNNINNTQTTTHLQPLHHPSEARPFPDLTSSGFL
NR0B1 inh: NR0B1 (DAX1) inhibition; inhibition, % at 6.75 µM; AID 504766; hit rate 0.99% among 340,000; P51843; HEK293 Gal4-DAX1 luciferase reporter, luminescence;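 active means inhibition above the mean over all tested compounds plus 3 SD, cut at about 4.2% in these data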;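 further: 0% = DAX1-transfected cells with DMSO and 100% = empty-vector control cells with DMSO; inhibition shows as a rise in luminescence from relieved DAX1 repression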
HSP90 refold inh: HSP90 refolding inhibition in rabbit reticulocyte lysate; inhibition, % at 5.6 µM; luciferase refolding luminescence, 3 h; hit rate 0.91% among 290,000;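 active means inhibition above the screen-wide mean plus 3 SD, computed separately per campaign, cut at about 16% in these data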;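 further: 0% = DMSO wells and 100% = 60 µM geldanamycin wells; inhibitors lower the luminescence because luciferase stays unfolded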
HSF1 activator: increases HSF-1 driven luciferase reporter signal; hit rate 1.7% among 300,000; AID 504408; activation, % at 9 µM; NIH3T3-HGL HSF-1 luciferase reporter, MG132, 8 h; 100% = twice DMSO control signal;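 active means mean replicate activation of at least 50% with a set share of replicates each reaching 50%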;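 further: 0% = median of the neutral control wells and 100% = twice that signal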
HSF1 inhib: HSF1 inhibition; hit rate 0.77% among 300,000; activity change, negative = inhibition, % at 7.5 µM (by protocol); AID 2098; NIH3T3-HGL HSE-luciferase, MG132-induced, luminescence 8 h; hits give low values;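 active means more than half of replicate wells show activity change below -50%, luminescence cut by over half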;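 further: luciferase reports HSF-1 transcriptional activity via heat shock element; 0% = median of DMSO wells and -100% = zero luminescence signal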
Numbers without * were called inactive; . = not tested or not shown.

SMILES | GAA850 FXN act | AHR act | NR0B1 inh | HSP90 refold inh | HSF1 activator | HSF1 inhib
CC(=O)N(C(C)=O)c1ncnc2c1c(-c1ccc(Cl)cc1)nn2C(C)(C)C | 2.9 | 1.1 | -0.7 | -3.2 | -3.0 | -7.2
COc1ccc(Nc2nc(-c3cccs3)cs2)c(OC)c1 | 5.7 | 109.3* | 4.9* | 2.6 | 0.0 | -1.6
Cc1ccc2c(c1)c(C)c(C)n2CC(O)Cn1nc(C)cc1C (stereo unspecified) | 2.4 | 60.8* | 0.3 | -3.8 | 11.9 | -2.2
COc1ccc(CNC(=O)C[C@H]2C(=O)N(CCc3ccccc3)C[C@@H]2Cc2ccccc2)cc1 | 0.2 | 0.4 | 1.7 | -5.2 | -8.8 | 2.8
Cc1csc(N/N=C/c2ccc(O)c([N+](=O)[O-])c2)n1 | -0.9 | 1.8 | 0.2 | 4.8 | 7.7 | -3.1
COc1cc(N)ccc1NC(=O)c1cccs1 | 0.2 | 60.3* | 0.6 | 0.4 | 22.7 | 5.6
COc1ccc(NC(=O)c2ccc(Cl)cc2)c[n+]1[O-] | 0.5 | . | -0.6 | -1.3 | -2.8 | -1.5
O=C(Nc1cccc(Cl)c1)OCCOc1ccccc1 | 5.2 | . | 6.0* | -0.6 | -22.3 | -0.1
CN(C)CC[n+]1ccc(C(=O)c2ccccc2)cc1 | 1.6 | -0.2 | 5.1* | -2.2 | -15.0 | 0.4
CCOC(=O)N1CCC(N2C(=O)c3ccccc3C2Nc2cccnc2)CC1 (stereo unspecified) | -0.9 | 1.9 | -0.1 | -2.5 | -0.9 | -7.7
Cc1onc(-c2ccccc2Cl)c1C(=O)NCC1CCCO1 (stereo unspecified) | 2.2 | -1.0 | -0.9 | -7.3 | -3.8 | 3.9
COc1ccc(S(=O)(=O)N2CCN(CC(=O)Nc3c(C)n[nH]c3C)CC2)cc1OC | -2.4 | -2.2 | 1.3 | . | . | .
C=CCNc1nc(Nc2ccc(OC)cc2)nc(OC)n1 | 1.3 | 19.3 | 1.0 | 8.0 | 0.7 | -1.8
COc1ccc(OC)c(Nc2nc(-c3cccs3)cs2)c1 | 0.9 | 47.7* | -0.6 | 11.8 | 8.8 | 2.6
COC(=O)C(Cc1ccccc1)NC(=O)CCNC(=O)c1ccco1 (stereo unspecified) | 1.2 | 4.3 | -1.7 | -0.9 | 11.3 | -3.4
C[C@@H]1CN([C@H](C)CO)C(=O)CCCn2nncc2CO[C@H]1CN(C)S(=O)(=O)c1ccc(F)cc1 | 0.4 | . | 0.4 | . | . | .
O=C(Nc1nc2ccccc2[nH]1)c1ccc([N+](=O)[O-])cc1 | 2.5 | -2.7 | 1.4 | 2.5 | 61.1* | 29.2
Cc1ccc(NS(=O)(=O)c2ccc(N/N=C/c3ccncc3)c([N+](=O)[O-])c2)c(C)c1 | 2.9 | 48.2* | -1.4 | -5.0 | 30.3 | 13.2
Nn1cc(-c2ccccc2)nc1SCC(=O)Nc1ccc2c(c1)OCO2 | 1.8 | 68.5* | 0.0 | -4.9 | -9.7 | 8.1
S=C(NCc1ccc2c(c1)OCO2)NC1CCN(Cc2ccccc2)CC1 | -1.6 | -1.0 | -0.8 | 12.5 | -30.5 | -23.6
COc1ccc(OCCN2C(=O)c3ccccc3C2=O)cc1 | 4.1 | -4.5 | -1.0 | -0.1 | -61.8 | -55.5*
CCN(CC)S(=O)(=O)c1cccc(NC(=O)/C=C/c2cccc([N+](=O)[O-])c2)c1 | -2.8 | 2.3 | -3.3 | 3.9 | -0.8 | 5.5
COc1ccc(NC(=O)c2nn(C)c(=O)c3ccccc23)cc1S(=O)(=O)Nc1ccccc1Cl | 0.0 | -0.4 | 2.8 | 1.8 | 64.7* | 47.4
O=c1c2ccccc2nc(COc2ccccc2)n1/N=C/c1cn[nH]c1-c1ccccc1 | -3.7 | 4.7 | -2.2 | -0.2 | 3.9 | -18.0
CC(NC(=O)c1ccccc1)C(=O)NC1CCCc2ccccc21 (stereo unspecified) | -1.2 | . | 0.6 | . | . | .
SMILES | GAA850 FXN act | AHR act | NR0B1 inh | HSP90 refold inh | HSF1 activator | HSF1 inhib
CCn1c(-c2ccsc2)nc2c1c(=O)[nH]c(=O)n2Cc1ccccc1 | -1.2 | 2.7 | -0.2 | 1.1 | 55.7* | 22.4
COc1cccc(C(=O)O/N=C(\N)c2ccc(C)cc2)c1 | 6.3 | 68.4* | 4.5* | -0.6 | 34.2 | 11.2
CC1(c2ccc(OC(F)F)cc2)NC(=O)N(CC(=O)Nc2ccc(Cl)cc2F)C1=O (stereo unspecified) | 2.2 | 2.2 | -0.5 | 5.3 | -2.8 | 4.6
COc1ccc(C2=CC(=O)C[C@H](c3ccc(F)cc3)C2)cc1OC | 2.2 | 2.6 | -0.6 | . | . | .
C/C(CCc1oc2c(Br)cc(Br)cc2c1-c1ccc(C)o1)=N\O | -1.2 | 19.9 | 0.4 | 1.7 | 79.6* | 39.7
O=C(N/N=C/c1cccc(F)c1)NC1CCCCC1 | 4.3 | 6.3 | 1.2 | 3.2 | 18.0 | 9.4
CC(=O)N1CC(C)Oc2ccc(S(=O)(=O)Nc3ccc(Cl)cn3)cc21 (stereo unspecified) | 0.4 | 1.3 | 0.1 | -2.0 | 11.4 | -0.4
COc1ccc(C2=CC(=O)CC(c3ccc(F)cc3)C2)cn1 (stereo unspecified) | -0.1 | 1.3 | 0.6 | . | 61.1* | 28.6
O=C(NC(=O)c1ccccc1)Nc1ccc(Cl)cn1 | 2.3 | 14.4 | 1.0 | 11.8 | -3.0 | 1.2
CC(C)COc1nc2c(c(=O)n(C)c(=O)n2C)n1C | 2.8 | 6.7 | 0.9 | 0.1 | 2.0 | -5.7
COc1cc(Br)cc(/C=N/NC(=O)Cc2ccc(C(F)(F)F)cc2[N+](=O)[O-])c1O | -1.2 | 50.5* | 0.9 | 4.4 | -2.7 | 8.7
CCCNC(=O)C1(C)CCCN(Cc2ccc(-c3ccccn3)cc2)C1 (stereo unspecified) | 0.4 | . | . | . | . | .
COc1ccc(C2=NOC(C(=O)Nc3c(C)n(C)n(-c4ccccc4)c3=O)C2)cc1 (stereo unspecified) | 0.7 | -0.6 | 0.4 | 2.2 | 18.7 | -3.1
Cc1[nH]n(-c2nc(-c3ccc(Cl)cc3)cs2)c(=O)c1N=Nc1ccc(O)cc1 | 4.8 | 1.9 | . | 5.4 | 9.4 | 21.2
O=[N+]([O-])c1cc(-c2ncccn2)c([N+](=O)[O-])s1 | 2.9 | 24.1 | -0.5 | 3.2 | 97.4* | 95.3
CN(CCCN1CCOCC1)Cc1cn(C)nc1-c1ccccc1F | 0.4 | 0.9 | -0.6 | -2.4 | -3.1 | -3.0
Cc1ccc(C)c(-n2[nH]c3c4c(ccc3c2=O)C(=O)c2ccccc2C4=O)c1 | 1.4 | 0.7 | -1.2 | 2.8 | 10.8 | 3.2
COC1OC2COC(c3ccccc3)OC2C(OC(C)=O)C1OC(C)=O (stereo unspecified) | 0.8 | . | -0.1 | . | . | .
CCOC(=O)CSc1nnc(Cn2c(=O)sc3ccccc32)n1C | -0.7 | 10.8 | 5.8* | 0.2 | -5.8 | -3.3
Nc1c(C(=O)Nc2ccc(Br)cc2)sc2nc(-c3ccco3)ccc12 | 1.4 | 60.4* | -1.3 | -0.7 | 14.0 | 6.2
Cc1cc(OCc2cc(C(=O)N(C)CCOc3ccccc3)no2)cc(C)c1Cl | 0.8 | 2.4 | 0.9 | 0.0 | 8.0 | 9.0
COc1ccc(NS(=O)(=O)c2ccc3nc(COc4ccc5ccccc5c4)[nH]c3c2)cc1 | -3.1 | 27.9 | -0.2 | -0.6 | -84.4 | -81.0*
Nc1c(C(=O)Nc2ccccc2)sc2nc3c(c(-c4ccco4)c12)CCC3 | 2.5 | 15.0 | 1.9 | 0.6 | 2.0 | -2.3
O=C(NCCS(=O)(=O)NCc1cccs1)c1ccccc1 | -1.5 | . | 0.1 | . | . | .
O=C(C1CCC1)N1CCc2cc(S(=O)(=O)N3CCN(c4ccccn4)CC3)ccc21 | 6.0 | 4.2 | -0.2 | -0.3 | 63.0* | 25.2
FC(F)(F)c1nc(N2CCN(c3ccccc3)CC2)nc2c1CCCCC2 | -1.8 | 65.5* | 1.0 | -1.3 | -2.2 | -0.5
Cc1ccc(-c2[nH]ncc2/C=N/n2c(C)nc3ccccc3c2=O)cc1 | 3.1 | 61.2* | 2.0 | 0.0 | -60.0 | -51.6*
CCOC(=O)c1c(C)n(OCc2ccccc2)c2ccc3nonc3c12 | 1.5 | 4.5 | -0.7 | -2.3 | -5.0 | -0.7

Source: PubChem
